Reference: PubChem BioAssay AID1159580 (chemical genetic matrix, 2015)
Out of some 5,500 compounds screened, about 2,000 (36%) were called active. Roughly 18% stayed inconclusive and do not appear here. Cut-off read from the data, not from the text of the source: active = normalized growth mostly below about 0.91 (no sharp cut-off); inconclusive = no clear call, values can overlap the other calls; inactive = mostly above about 0.92. The list shows a part of the results.

Experiment: chemical genetic growth profiling, strain panel (AID 1159580);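 note: tested at 20 µM; growth read once vehicle control cultures reached saturation at 30 °C; 1 = growth at the plate median or of vehicle wells; lower values mean less growth of the strain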
Details: growth OD

Measured: normalized growth

COc1cc(O)c2c(c1)C(=O)c1cc(C)cc(O)c1C2=O
active: S. cerevisiae deletion strains, locus YLR262C, strain YPT6 (second series), active compounds read low 0.845 | S. cerevisiae deletion strains, locus YML032C, strain rad52, active compounds read low 0.812 | S. cerevisiae deletion strains, locus YNL250W, strain rad50, active compounds read low 0.834 | S. cerevisiae deletion strains, locus YNL307C, strain MCK1, active compounds read low 0.862 | S. cerevisiae deletion strains, locus YOR069W, strain VPS5, active compounds read low 1.12 [resistant]
inactive: S. cerevisiae deletion strains, locus YJR075W, strain HOC1, active compounds read low 1 | S. cerevisiae deletion strains, locus YKL009W, strain mrt4, active compounds read low 0.921 | S. cerevisiae deletion strains, locus YKL068W, active compounds read low 1.01 | S. cerevisiae deletion strains, locus YKL085W, strain MDH1 (second series), active compounds read low 0.98 | S. cerevisiae deletion strains, locus YKL085W, strain MDH1, active compounds read low 0.98 | S. cerevisiae deletion strains, locus YKL160W, strain elf1, active compounds read low 0.997 | S. cerevisiae deletion strains, locus YKL190W, strain CNB1, active compounds read low 1.02 | S. cerevisiae deletion strains, locus YKR001C, strain vps1, active compounds read low 1.02 | S. cerevisiae deletion strains, locus YKR026C, strain gcn3, active compounds read low 0.997 | S. cerevisiae deletion strains, locus YKR091W, strain srl3, active compounds read low 0.981 | S. cerevisiae deletion strains, locus YLL001W, strain dnm1, active compounds read low 0.994 | S. cerevisiae deletion strains, locus YLL026W, active compounds read low 0.995 | S. cerevisiae deletion strains, locus YLL041C, strain sdh2, active compounds read low 0.988 | S. cerevisiae deletion strains, locus YLR027C, strain aat2, active compounds read low 0.986 | S. cerevisiae deletion strains, locus YLR039C, strain RIC1, active compounds read low 0.846 | S. cerevisiae deletion strains, locus YLR058C, strain SHM2, active compounds read low 1 | S. cerevisiae deletion strains, locus YLR102C, strain apc9, active compounds read low 0.997 | S. cerevisiae deletion strains, locus YLR113W, strain HOG1, active compounds read low 0.979 | S. cerevisiae deletion strains, locus YLR221C, strain rsa3, active compounds read low 0.995 | S. cerevisiae deletion strains, locus YLR258W, strain gsy2, active compounds read low 0.978 | S. cerevisiae deletion strains, locus YLR262C, strain YPT6, active compounds read low 0.884 | S. cerevisiae deletion strains, locus YLR268W, strain sec22, active compounds read low 0.924 | S. cerevisiae deletion strains, locus YLR320W, strain mms22, active compounds read low 0.962 | S. cerevisiae deletion strains, locus YLR330W, strain CHS5, active compounds read low 1.01 | S. cerevisiae deletion strains, locus YLR342W, strain FKS1 (second series), active compounds read low 1.02 | S. cerevisiae deletion strains, locus YLR342W, strain FKS1, active compounds read low 0.994 | S. cerevisiae deletion strains, locus YLR357W, strain rsc2, active compounds read low 0.945 | S. cerevisiae deletion strains, locus YLR370C, strain arc18, active compounds read low 0.986 | S. cerevisiae deletion strains, locus YLR371W, strain rom2, active compounds read low 1 | S. cerevisiae deletion strains, locus YLR384C, strain iki3, active compounds read low 0.977 | S. cerevisiae deletion strains, locus YLR418C, strain cdc73, active compounds read low 1 | S. cerevisiae deletion strains, locus YML016C, strain PPZ1, active compounds read low 1.01 | S. cerevisiae deletion strains, locus YML120C, strain ndi1, active compounds read low 1 | S. cerevisiae deletion strains, locus YML124C, strain tub3, active compounds read low 1 | S. cerevisiae deletion strains, locus YMR058W, strain fet3, active compounds read low 1.01 | S. cerevisiae deletion strains, locus YMR078C, strain ctf18, active compounds read low 0.982 | S. cerevisiae deletion strains, locus YMR125W, strain sto1, active compounds read low 0.995 | S. cerevisiae deletion strains, locus YMR129W, active compounds read low 0.992 | S. cerevisiae deletion strains, locus YMR205C, strain PFK2, active compounds read low 0.97 | S. cerevisiae deletion strains, locus YMR223W, strain ubp8, active compounds read low 0.974 | S. cerevisiae deletion strains, locus YMR231W, strain pep5, active compounds read low 0.979 | S. cerevisiae deletion strains, locus YMR263W, strain SAP30, active compounds read low 1.01 | S. cerevisiae deletion strains, locus YMR307W, strain GAS1, active compounds read low 0.931 | S. cerevisiae deletion strains, locus YNL067W, strain RPL9B, active compounds read low 0.989 | S. cerevisiae deletion strains, locus YNL071W, strain lat1, active compounds read low 0.998 | S. cerevisiae deletion strains, locus YNL128W, strain TEP1, active compounds read low 1.02 | S. cerevisiae deletion strains, locus YNL153C, strain GIM3, active compounds read low 1 | S. cerevisiae deletion strains, locus YNL183C, strain NPR1, active compounds read low 0.99 | S. cerevisiae deletion strains, locus YNL209W, strain ssb2, active compounds read low 0.985 | S. cerevisiae deletion strains, locus YNL233W, strain BNI4, active compounds read low 0.986 | S. cerevisiae deletion strains, locus YNL248C, strain rpa49, active compounds read low 0.987 | S. cerevisiae deletion strains, locus YNL271C, strain bni1, active compounds read low 0.996 | S. cerevisiae deletion strains, locus YNL298W, strain CLA4, active compounds read low 0.91 | S. cerevisiae deletion strains, locus YNL322C, strain KRE1 (second series), active compounds read low 0.974 | S. cerevisiae deletion strains, locus YNL322C, strain KRE1, active compounds read low 1.01 | S. cerevisiae deletion strains, locus YNR049C, strain mso1, active compounds read low 0.987 | S. cerevisiae deletion strains, locus YNR052C, strain pop2, active compounds read low 0.992 | S. cerevisiae deletion strains, locus YOL006C, strain TOP1, active compounds read low 0.775 | S. cerevisiae deletion strains, locus YOL012C, strain htz1 1.44 | S. cerevisiae deletion strains, locus YOL147C, strain pex11, active compounds read low 1.02 | S. cerevisiae deletion strains, locus YOR001W, strain rrp6, active compounds read low 1.01 | S. cerevisiae deletion strains, locus YOR061W, strain CKA2, active compounds read low 1 | S. cerevisiae deletion strains, locus YOR070C, strain gyp1, active compounds read low 0.979 | S. cerevisiae deletion strains, locus YOR080W, strain dia2, active compounds read low 0.978 | S. cerevisiae deletion strains, locus YOR083W, strain WHI5, active compounds read low 0.984 | S. cerevisiae deletion strains, locus YOR106W, strain vam3, active compounds read low 0.991 | S. cerevisiae deletion strains, locus YOR136W, strain idh2, active compounds read low 0.997 | S. cerevisiae deletion strains, locus YOR144C, strain elg1, active compounds read low 1 | S. cerevisiae deletion strains, locus YOR184W, strain ser1, active compounds read low 0.971 | S. cerevisiae deletion strains, locus YOR231W, strain MKK1, active compounds read low 1.02 | S. cerevisiae deletion strains, locus YOR265W, strain rbl2, active compounds read low 0.983 | S. cerevisiae deletion strains, locus YOR270C, strain vph1, active compounds read low 0.978 | S. cerevisiae deletion strains, locus YOR290C, strain snf2, active compounds read low 0.93 | S. cerevisiae deletion strains, locus YOR316C, strain cot1, active compounds read low 1 | S. cerevisiae deletion strains, locus YPL051W, strain arl3, active compounds read low 0.939 | S. cerevisiae deletion strains, locus YPL055C, strain LGE1, active compounds read low 0.999 | S. cerevisiae deletion strains, locus YPL078C, strain atp4, active compounds read low 1 | S. cerevisiae deletion strains, locus YPL106C, strain sse1, active compounds read low 0.973 | S. cerevisiae deletion strains, locus YPL240C, strain hsp82, active compounds read low 0.98 | S. cerevisiae deletion strains, locus YPL256C, strain CLN2, active compounds read low 1.03 | S. cerevisiae deletion strains, locus YPR119W, strain clb2, active compounds read low 0.984 | S. cerevisiae deletion strains, locus YPR141C, strain kar3, active compounds read low 1.01 | S. cerevisiae deletion strains, locus YPR163C, strain tif3, active compounds read low 0.949 | S. cerevisiae deletion strains, locus YPR167C, strain met16, active compounds read low 0.999 | S. cerevisiae deletion strains, strain wtn01, active compounds read low 0.995 | S. cerevisiae strains, strain wild type, active compounds read low 1.01
